As a reminder, the inhibition is the drop in the measured response relative to a control, in per cent.

Each structure is given as a SMILES string. This is one part of the list. The source made the active and inactive calls.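 Rule for the calls: active = inhibition above the hit threshold that was computed for the earlier primary screen (cut at about 30% in these data); inactive = the rest.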

For the test, the target named is Sphingosine 1-phosphate receptor 3 (Homo sapiens) (UniProt Q99500). Description: blockers of human S1P3 signalling – cell-based, confirmation (AID 1429).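 Note: 0% = S1P-stimulated wells and 100% = unstimulated DMSO-only wells.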 The note with it: CHO S1P3 NFAT-BLA reporter, FRET, antagonist mode; at 4.98 µM; stronger effect = higher value.
Sequence of Sphingosine 1-phosphate receptor 3 (Homo sapiens) (Q99500 whole entry, looked up): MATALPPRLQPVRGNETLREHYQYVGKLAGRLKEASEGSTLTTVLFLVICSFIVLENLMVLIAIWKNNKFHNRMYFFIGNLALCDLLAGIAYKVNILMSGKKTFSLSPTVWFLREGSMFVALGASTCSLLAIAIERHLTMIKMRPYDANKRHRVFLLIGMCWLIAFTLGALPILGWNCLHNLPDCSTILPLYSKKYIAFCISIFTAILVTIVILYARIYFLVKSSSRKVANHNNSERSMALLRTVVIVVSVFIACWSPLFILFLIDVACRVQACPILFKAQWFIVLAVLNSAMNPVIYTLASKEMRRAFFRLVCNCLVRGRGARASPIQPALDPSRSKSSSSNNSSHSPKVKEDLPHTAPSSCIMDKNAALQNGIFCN
In the case of `Nc1c(C(=O)c2cccs2)sc2nsc(SCCN3CCCCC3)c12`, the inhibition was 18.8% (inactive).
The same measure for `CCOC(=O)C1=C(C)N=C2c3ccccc3C(=O)C2C1c1ccc(Br)cc1` (stereo not given): 77.8% (active).
As to `O=C(N/N=C/c1coc2ccccc2c1=O)c1cc2ccccc2o1`, the inhibition is -18.6% (inactive).
The same measure for `S=C(NCCc1ccccc1)NCC1CCCO1` (stereo not given): -4.63% (inactive); for `CCN1/C(=C\c2ccc3ccccc3[n+]2CC)Sc2cc(C)ccc21`: 10.8% (inactive).
With `CC(C)Oc1ccccc1C(=O)NC(CO)C(=O)O` (stereo not given), the inhibition is -23.6% (inactive).
As for `CC(=O)c1c(C)[nH]c(C(=O)COC(=O)c2cccc(S(=O)(=O)N(C)c3ccccc3)c2)c1C`, the inhibition is 10.9% (inactive).
Take `CSc1ccc(CN(C)CC(=O)NCc2ccc(F)cc2)cc1`: the inhibition was -9.96% (inactive).
For the compound `CC[C@H]1CN2CCc3cc(OC)c(OC)cc3[C@@H]2C[C@@H]1C[C@H]1NCCc2cc(OC)c(OC)cc21`, the inhibition was 109% (active).
The figure for `Cc1ccc(NC(=O)CN(C)CC(=O)Nc2cccc(F)c2)cc1[N+](=O)[O-]` is 12.6% (inactive).
